Measured values as given in the supplement of paper PMC6555819.

What was measured:
Assay in all cases: PBM binding z-score (relative to random genomic background probes); higher = stronger binding; sequences stand for … in GC…GCGATTGACAGCGTAGAATGAAGG
[1] = test system: RARb homodimer (NR concentration 270 nM)
Method in brief: (§1)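 Antibodies against each partner of ligand-free nuclear receptor dimers (one per run) detected binding on custom Agilent 4×180K protein-binding microarrays after 1 h incubation. The double-stranded probes had 34-nt variable regions carrying direct-repeat seeds, single-nucleotide variants, half-site ablations and random human genomic background sequences. Binding z-scores, from regression-normalized fluorescence, use the random background probes as reference.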

[2] = test system: RARg:RXRa (NR concentration 270 nM, RXRa partner concentration 90 nM)
Method in brief: as §1

[3] = test system: RARg homodimer (NR concentration 270 nM)
Method in brief: as §1

[4] = test system: RXRa DBDmut IVT, anti-RXR (DBD mutation: RXRa K156A/R161A, NR concentration 90 nM)
Method in brief: as §1

[5] = test system: RXRa homodimer (NR concentration 180 nM)
Method in brief: as §1

[6] = test system: THRa:RXRa (NR concentration 90 nM, RXRa partner concentration 90 nM)
Method in brief: as §1

[7] = test system: THRa homodimer (NR concentration 90 nM)
Method in brief: as §1

[8] = test system: VDR homodimer (NR concentration 270 nM)
Method in brief: as §1

Sequence	PBM binding z-score [1]	PBM binding z-score [2]	PBM binding z-score [3]	PBM binding z-score [4]	PBM binding z-score [5]	PBM binding z-score [6]	PBM binding z-score [7]	PBM binding z-score [8]
CCAGACAGGTAAGAAGGTAACTCAGCCTCGATTA	-0.0494	0.201	0.207	-0.00945	0.0209	0.0122	0.113	-0.0609
CCTACTGGGCCACGATAGGTCATTGATTCAGTGA	2.93	2.17	2.17	-0.409	1.92	2	-0.0133	0.0413
CCTAATGGGCCATCAGGTCATTGATATCAACGTT	2.76	2.27	2.23	0.496	1.39	3.38	2.92	1.57
TCGAGTAGGTTAGGTGCATTCAGAATGGCGTCGA	0.197	-0.25	-0.0841	1.04	0.1	-0.142	-0.111	1.47
TCTATTAGTTGATTAGGGAAACCGAAACAGCGGA	0.0312	0.311	0.329	1.18	0.472	0.12	0.159	0.507
TCTGCTACGTCAACGATGGTCAGCTAATCTGCTA	-0.67	-0.316	-0.0659	0.0473	-0.261	-0.616	-0.92	-1.61
CCTACTGGGACATCAGGTCATTGATATCAACGTT	2.48	1.91	1.87	0.77	1.54	3.23	3.41	2.42
TGTCAAAGTTCAATGGTAACGTAAGTATCCACAC	3.32	4.79	5.39	3.67	3.74	1.39	-0.627	3.52
GCTGCTAGGTCAACTGATGGTAAGCTAAAGCTCG	2.98	4.25	4.92	1.14	2.73	2.9	0.776	-0.0201
TCGAGTAGGTTAGGGGCATTCATAATGGCGTCGA	0.847	0.406	0.583	0.422	0.801	0.804	0.251	0.868
ATCGAAAGGTCGACGAGGTGATTATACACCGTTT	2.78	4.21	3.9	1.34	4.35	3.58	0.498	1.54
GCTGCTAGGTCAGGTTGGTAAGCTAACGGGTACG	2.26	2.6	3.55	0.418	1.02	1.7	0.477	0.193
ATCGAAAGGTCGCCGAGGTGAGTATACACCGTTT	3.6	4.9	5.02	1.78	5.24	4.1	1.17	1.53
ACAATTAGTTGAGACGAGGGCAACCGATAGGTTG	1.5	0.974	0.94	0.611	0.718	2.74	0.375	1.07
TGACCAAGGTGAAGGTCGTTGATCCCTCTGTAGA	1.87	1.64	1.25	-0.322	1.84	2.37	0.58	0.744
TAGACTAGGTCATGGGCCAGTATACCACGCGAAC	2.68	3.79	4.47	-0.0129	2.96	2.73	0.989	0.435
TAGCCTAGTTCAGATCGGGCCAGTATACGCTATA	-0.206	-0.0236	0.216	0.421	-0.081	2.53	-0.553	0.117
TCGAGTAGGTTAGGGGCATTCACAATGGCGTCGA	0.776	0.234	0.502	0.518	0.424	1.06	0.276	1.04
AGTCACAGTTCACTAGGTAACGTAAGATTCAGCT	1.19	2.17	2.07	2.64	1.74	1.34	0.333	1.8

Sequence	PBM binding z-score [1]	PBM binding z-score [2]	PBM binding z-score [3]	PBM binding z-score [4]	PBM binding z-score [5]	PBM binding z-score [6]	PBM binding z-score [7]	PBM binding z-score [8]
CCTTACGGGTCCCGAGGTTATAGCACGACGAGCG	0.515	0.416	0.388	-1.34	0.999	1.1	0.132	0.162
TCAAATAGGTAAACAGGTGAAAGTCCGTAAGTTA	0.737	0.645	0.221	1.46	1.15	0.783	0.141	0.236
TCAGCCAGGTGAAGGTAACTCAGGTACGCAGTCG	0.236	0.119	-0.0268	0.397	0.607	1.8	0.391	-0.347
ACTTACGTGTCAACGAGGTTATAGCACGCGTATA	1.17	1.44	1.18	0.532	1.38	1.99	0.476	0.875
GATACATGGTCAGCTAGAGGCCAGAGTATGGAAA	0.679	1.39	0.818	-0.556	0.128	-0.168	-1.01	-0.418
TCTTGTAGATCATAGGTTAAGAAAGCCGAAGCCT	0.203	0.785	0.187	0.657	1.34	0.458	-0.386	-0.05
CCTGCTAGGTCATGGTCTGCTAATCTACAGTATG	2.97	3.73	4.43	2.02	2.66	3.17	1.35	0.439
ATACCAAGGTGATCGTGAGGTCGTTGACACTAAC	1.85	2.27	0.855	0.311	1.56	3.63	2.59	2.93
GCTCGCAGGCCATTTGGGTCACTCAATGACGGGC	1.93	1.23	1.41	0.0952	0.671	1.93	0.651	0.416
ATATGTAGGTTAGCTGGGGTTATTCAGACTAGGC	1.42	1.54	0.961	0.972	2.43	4.32	1.11	1.65
ACTATTAGTTGACTTAGGGCACCCGATACGACGC	0.58	0.574	0.897	0.79	0.316	0.993	0.664	0.399
CCGATTAGTTGACCATAAGGGCAACCGAAGCTCG	2.01	0.824	0.774	0.777	0.56	1.7	0.965	0.334
AGAATGAGGTTATTAAGATTAGGGAATTGCGGTC	0.809	1.27	0.836	2	1.72	2.05	0.933	1.29
CCTTACGGGTCACGAGGTAATAGCACGACGAGCG	3.32	5.87	5.34	1.67	6.56	3.52	0.849	0.979
CGAACTAGGCCAAGGACAGTGAATCTCCGCACGC	0.591	-0.0156	0.663	0.163	-0.0922	1.35	0.94	-0.0931
GCTAGCAGGCCATTTGGGTCACTCACTGACGGGC	1.96	0.722	1.04	0.199	0.604	1.73	0.972	0.0479
CGAACTAGGTCTAGGACAGTGAATCTCCGCACGC	-0.234	-0.33	-0.233	0.104	-0.217	0.316	0.0986	-0.409
AGAACGAGAGCACGCTGAGTTGATAGCAGAGTAG	-1.13	-0.185	0.0866	-0.192	-0.166	-0.571	-1.24	-0.355
AGAATGCGGTTAAGATCAGGGAAACAGAATACAT	-0.126	0.0483	0.299	-0.536	-0.0604	0.164	-0.363	-0.162

Sequence	PBM binding z-score [1]	PBM binding z-score [2]	PBM binding z-score [3]	PBM binding z-score [4]	PBM binding z-score [5]	PBM binding z-score [6]	PBM binding z-score [7]	PBM binding z-score [8]
ACTCGGAGGACAAAGGTCCGAGCTACGCCAGTGA	0.57	0.663	0.927	0.364	0.0174	0.646	-0.259	-0.261
ACTTACAGGTCAACGAGGTTATAGCACGCGTATA	4.19	5.93	5.75	2.76	5.89	4.02	1.8	4.27
CAACCTAGGTCAAGGTCAAAGTCGGTTTGTGCCA	5.28	6.18	6.82	2.98	6	4.3	3.92	4.12
GGAGCGAGGGCAAAGTTGATAGCATCTGTCGACG	0.881	1.71	1.34	2.06	1.7	0.838	-0.34	0.99
TCTAGTAGGCCAGAGGGTCACTCAAGAGGTACGG	2.95	2.83	2.16	0.571	2.75	1.74	0.0135	0.631
ATCGCTAGGTAACCAAGTTCAGTGAATGCCGAAC	0.915	0.229	0.277	0.0688	0.062	0.934	-0.378	1.7
ACAGACAGGTGATGAATGTAACTCAGGCTATCAT	-0.0762	0.375	0.506	-0.126	0.591	0.0526	-0.294	-0.0787
CCGACTGGGGCAAGGTTACAATAACGCACAGCCA	1.47	1.1	1.24	-0.315	1.27	1.09	-0.205	0.439
CCTTCTAGGTCAATGGTCAGCTAAAGCAGCTCGC	2.97	3.53	4.58	1.88	2.35	2.71	1.37	0.249
CGTCCAAGGTCAAAGGTCAGTGCAGAGATGACGG	5.5	8.65	8.11	4.2	10	4.76	3.26	4.12
CCTACTGGGCCACGAAAGGTCATTAATTCAGTGA	4.39	4.33	3.75	0.737	4.52	3.67	1.04	2.25
CCGACTGGGGCGTAAGGTTACCATAAGCCAGCCC	1.23	0.788	0.295	-0.36	0.979	1.92	0.973	-0.426
CCGAGTAGGCTATGGGGCATTCAGGCAACGGTGA	-0.154	-0.57	-0.466	-0.62	-0.38	-0.343	-0.619	-0.709
CCGACTGGGGCATCAGGTTACCATAAGCCAGCCC	0.867	0.461	0.586	-0.734	0.214	0.994	0.484	-0.423
TCTTGTAGCTCAACAGGAGGTTAAGAAAGATCGA	-0.0225	0.173	0.0214	-0.206	0.559	0.491	-1.06	-0.327
TCTTGTAGATCAGCAGGTTGAGAAAGCTGGCCAA	-0.505	-0.343	-0.727	0.441	0.0477	-0.234	-0.41	-0.222
ATCGCAAGGTCGAGGTGAGTATAGAGAAAGGGAA	1.76	2.55	2.56	0.563	2.35	2.62	0.694	0.322
ATATGTACGTTATCGGGTCATTCAGTTTGCGCAT	2.25	2.06	1.64	1.78	2.34	3.26	2.69	4.2
